This is an account of results in PubChem BioAssay (NCI).

This is part of a sample that, as a whole, favours compounds with a hit. Of some 79,000 tested, about 15% had one in any assay. Unmarked numbers belong to inactive results. Active and inactive are the calls of the source. No stated cut-off is given here; in the data, active means growth inhibition above about 70%; inactive means the rest.

This experiment in a line: NCI Yeast Anticancer Drug Screen. Data for the rad18 strain (AID 177). Conditions: S. cerevisiae rad18 mutant growth inhibition, hits give high values. The method, then:
Growth inhibition of yeast strains with defined genetic alterations is measured as a screen for potential anti-cancer activity. Selected strains with alterations in DNA damage repair or cell cycle control were exposed to compounds and growth inhibition was measured relative to vehicle treated controls. The strain used in this assay is rad18

Take `C/C=C/SC(=Nc1ccccc1)Nc1ccccc1`: the growth inhibition reads like this: (at 1.2 µM) -2%; (at 3.7 µM) -5%; (at 11.0 µM) -8%; (at 33.0 µM) -9%; (at 100.0 µM) 98% (active).
Taken in the same sequence, the figures for `O=[N+]([O-])c1ccc2c(c1)/C(=N/N=C1c3ccccc3Cc3ccccc31)c1cc([N+](=O)[O-])cc([N+](=O)[O-])c1-2` were 50%, 81% (active), 97% (active), 97% (active) and 94% (active).
`COc1cc2cc3c4cc(OC)c(OC)cc4cc[n+]3c(C)c2cc1OC`: the growth inhibition (at 1.2 µM) is -23%; the growth inhibition (at 3.7 µM) was -27%; the growth inhibition (at 11.0 µM) was -23%; the growth inhibition (at 33.0 µM) is -22%; the growth inhibition (at 100.0 µM) is -22%.
Take `CC(=O)OC1CCC2(C)C(=CC(C3C=C4CC(OC(C)=O)CCC4(C)C4=C3C3CC5OC6(CCC(C)CO6)C(C)C5C3(C)CC4)C3=C2CCC2(C)C3CC3OC4(CCC(C)CO4)C(C)C32)C1` (stereo not given): the growth inhibition reads like this: (at 1.2 µM) -1%; (at 3.7 µM) -3%; (at 11.0 µM) -3%; (at 33.0 µM) 8%; (at 100.0 µM) 51%.
For the compound `CC(C)C(C)/C=C\C(C)C1CCC2C3=CC=C4CC(O)CCC4(C)C3CCC21C` (stereo not given), the growth inhibition by setting is: (at 1.2 µM) -2%; (at 3.7 µM) -5%; (at 11.0 µM) -13%; (at 33.0 µM) -19%; (at 100.0 µM) -7%.
`COc1ccc(/C=C/c2sc3ccccc3[n+]2CCCCI)cc1OC`: the growth inhibition was -3% (at 1.2 µM); 0% (at 3.7 µM); 9% (at 11.0 µM); 86% (active) (at 33.0 µM); 96% (active) (at 100.0 µM).
Turning to `COc1ccc(C(NCCNC(c2ccc(OC)c(OC)c2)c2cc3c(cc2O)OCO3)c2cc3c(cc2O)OCO3)cc1OC` (stereo not given), the growth inhibition was -4% (at 1.2 µM); -4% (at 3.7 µM); 8% (at 11.0 µM); 75% (active) (at 33.0 µM); 98% (active) (at 100.0 µM).
Turning to `CC1(C)CC(=O)C(/C=N/c2nc(-c3ccccc3)cs2)=C(O)C1`, the growth inhibition was 6% (at 1.2 µM); 22% (at 3.7 µM); 72% (active) (at 11.0 µM); 88% (active) (at 33.0 µM); 91% (active) (at 100.0 µM).
